Rows were chosen to be rich in hits. Some 2.1% of all compounds tested hit in one or more screens of this group.
S1P1 agonist: activates the human S1P1 receptor; Sphingosine 1-phosphate receptor 1 (Homo sapiens), P21453; S1P1 agonist cell-based reporter assay; activation, % at 4.5 µM; actives 1.5% (n = 16,000); AID 1044, 2008; in the data active means activation above about 80%
rat GALR2 ag: agonists of rat galanin receptor 2 (GALR2); actives 0.5% (n = 16,000); cell-based GALR2 agonist screen; activation, % at 10 µM; Galanin receptor type 2 (Rattus norvegicus), O08726; in the data active means activation above about 15%
TLR4 MyD88 blk: inhibitors of human TLR4-MyD88 binding; Toll-like receptor 4 (Homo sapiens), O00206; Cell-based TLR4-MyD88 binding inhibition assay; inhibition, % at 10 µM; actives 0.06% (n = 16,000); AID 811, 2007; in the data active means inhibition above about 45%
KOR antag MB: antagonists of human kappa opioid receptor OPRK1, Maybridge library | actives 0.4% (n = 16,000) | inhibition, % at 9 µM | OPRK1 cells, antagonist mode, fluorescence readout; in the data active means inhibition above about 50%
* marks the source's active call; other numbers are inactive results.

SMILES	S1P1 agonist	rat GALR2 ag	TLR4 MyD88 blk	KOR antag MB
CNC(=O)O/N=C(\c1cccs1)C1CC1	5.3	-3.1	-0.4	-124.2
O=C1NC(=S)NC(=O)C1=Cc1ccco1	-7.2	11.0	2.5	22.5
N#CC(C#N)=NNc1ccc(C(F)(F)F)cc1	115.4*	-13.5	-32.8	37.0
N#CC(C#N)=NNc1ccc(OC(F)(F)F)cc1	109.5*	-12.4	-23.1	29.3
